Measured values: PubChem BioAssay AID2284104 (EPA ToxCast)
The source made the active and inactive calls. Rule for the calls: active = hit-call score of the fitted dose curve at least 0.9, where 1 is the maximum; inactive = score below 0.9.

Target: human PRAK CAMK Kinase, MAPKAPK5 (gene 8550) (UniProt Q8IW41)
Experiment: ERF_TW_ENZ_hMAPKAPK5: Eurofins (ERF) Enzymatic Radiometric [10 uM ATP] LeadHunter Assay for human PRAK CAMK Kinase
Description: ERF_TW_ENZ_hMAPKAPK5 is a biochemical, single-readout assay that uses extracted gene-proteins in a cell-free assay. Measurements were taken 0.5 hour after chemical dosing in a 96-well plate. See PRAK Human CAMK Kinase Enzymatic Radiometric Assay [10 uM ATP], Panlabs.ERF_TW_ENZ_hMAPKAPK5 is an assay component calculated from the ERF_TW_ENZ_hMAPKAPK5 assay. It is designed to measure enzyme activity using a type of enzyme reporter as detected by scintillation counting with radiometry technology.Data from the assay component ERF_TW_ENZ_hMAPKAPK5 was analyzed at the assay endpoint, ERF_TW_ENZ_hMAPKAPK5, in the positive analysis fitting direction relative to DMSO as the negative control and baseline of activity. Using a type of enzyme reporter, loss-of-signal activity can be used to understand changes in enzymatic activity as they relate to gene MAPKAPK5. To generalize the intended target to other relatable targets, this assay endpoint is annotated to the kinase intended target family, where the subfamily is serine/threonine kinase.
Human recombinant protein kinase PRAK expressed in insect Sf21 cells is used. Test compound is preincubated with 0.44 U/ml enzyme in modified MOPS buffer pH 7.2 for 15 minutes at 37C. […] An aliquot is removed and counted to determine the amount of [32P]PRAK substrate. […]

Sequence of human PRAK CAMK Kinase, MAPKAPK5 (gene 8550) (Q8IW41 whole entry, looked up): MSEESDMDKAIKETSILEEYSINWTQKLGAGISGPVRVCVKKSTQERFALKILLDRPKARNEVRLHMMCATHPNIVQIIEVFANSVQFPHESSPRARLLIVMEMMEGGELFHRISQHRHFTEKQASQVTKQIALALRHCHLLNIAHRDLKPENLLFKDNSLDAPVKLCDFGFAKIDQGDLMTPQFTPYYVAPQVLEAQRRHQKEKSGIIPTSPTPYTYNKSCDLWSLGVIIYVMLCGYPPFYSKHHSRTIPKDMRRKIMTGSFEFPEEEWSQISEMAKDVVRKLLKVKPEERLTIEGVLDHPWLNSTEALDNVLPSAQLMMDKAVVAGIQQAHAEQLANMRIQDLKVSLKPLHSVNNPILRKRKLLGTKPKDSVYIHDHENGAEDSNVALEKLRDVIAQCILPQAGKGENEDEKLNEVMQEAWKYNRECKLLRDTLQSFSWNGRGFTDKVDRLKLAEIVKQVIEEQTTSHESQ

SMILES	AC50
O=C(/C=C/c1ccc(O)cc1)CC(=O)/C=C/c1ccc(O)cc1	1.02 µM (active)
